Assay outcomes (PubChem BioAssay)
DT40 TDP1 no CPT – qHTS for Inhibitors of human tyrosyl-DNA phosphodiesterase 1 (TDP1): qHTS in cells in absence of CPT. DT40 Tdp1-/- hTDP1 cells, no CPT, ATP luminescence, 48 h. Potency, µM (highest dose often 46.2 µM), without a hit: at the top dose activity change, negative = growth inhibition, actives largely listed as inhibitors. 15% of 420,000 active. AID 686978, 2013; also: potency is read from the fitted curve at half-maximal effect; nearly all actives have a fitted effect of over 55% in size
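Seeded 400 DT40-hTDP1 cells/well (vehicle DMSO, no 20 nM CPT); pinned compounds; ≥48 hr at 37 °C; CellTiter-Glo luminescence as viability measure.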
TDP1 cell CPT – DT40-hTDP1 cell growth loss with CPT. chicken DT40 Tdp1-/-;hTDP1 cells + 20 nM CPT, ATP luminescence, 48 h. Potency, µM (highest dose often 46.2 µM), inactives show at the top dose activity change, negative = growth inhibition, actives largely listed as inhibitors. 12% of 420,000 active; also: potency is read from the fitted curve at half-maximal effect; nearly all actives have a fitted effect of over 55% in size
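Cell growth measured by CellTiter-Glo luminescence after a minimum 48 h, 37 C compound exposure with 20 nM CPT in Tdp1-knockout DT40 cells stably expressing hTDP1, seeded 400/well; qHTS titration format.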
uPA generation – cell surface uPA generation inhibition | cell surface uPA generation assay, qHTS | Potency, µM (top dose mostly 38.3 µM), for the others: at the top dose activity change, negative = inhibition, actives largely listed as inhibitors | 0.31% of 330,000 active | AID 540303; active = well fitted inhibition curve with a large enough effect; inconclusive = small, poorly fitted or top-dose-only effect; inactive = no such curve, though single readings can be large or run the other way; tested in mouse RAW 264.7 cells; also: potency is read from the fitted curve at half-maximal effect; nearly all actives have a fitted effect of over 55% in size
HT1080-NT tox – kills 2HG-producing HT-1080-NT fibrosarcoma cells. HT-1080-NT fibrosarcoma viability, CellTiter-Glo ATP luminescence, 48 h. Potency, µM (top dose mostly 46.1 µM), without a hit: top-dose activity, negative = less viability, usual class: cytotoxic. 1.6% of 360,000 active;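 also: NT is the 2HG producing partner of a matched IDH1 knockdown line; potency is read from the fitted curve at half-maximal effect; 0% = DMSO-treated cells and -100% = media-only wells without cells; nearly all actives have a fitted effect of over 55% in size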
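Read-out is CellTiter-Glo luminescence after 10 minutes at room temperature, following 48 hours' compound treatment of HT-1080-NT cells (750 cells/well, RPMI, 5% FBS, 37 degrees C).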
IL-1B inflam inh – inhibitors of inflammasome signaling (IL-1 beta secretion). THP-1 LPS/ATP IL-1B secretion, AlphaLISA, 16 h; stronger effect = lower value. activity change, % at 57.5 µM. 4.7% of 360,000 active. AID 743279; in the data active = activity change below about -50%; inconclusive = mostly about -30% to -49%
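Secreted IL-1B measured by AlphaLISA bead assay after 16 h compound exposure of THP-1 cells; compounds (final up to 57.5 uM) added 1 h before LPS (250 ng/mL) and ATP (1.25 mM) stimulation; lower signal means less secretion.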
HT1080 IDH1KD tx – toxicity to HT-1080 IDH1 knockdown cells (counter line); 2% of 360,000 active; AID 686971; HT-1080 IDH1 knockdown viability, ATP luminescence, 48 h; Potency, µM (series often up to 46.1 µM), without a hit: at the highest dose activity, negative = toxicity, usual class: cytotoxic;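 also: potency is read from the fitted curve at half-maximal effect; 0% = DMSO wells and -100% = cell-free medium wells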
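Using the IDH1-knockdown HT-1080 line run in the same batch and compound series as the NT line, viability after 48 h at 37 °C was determined by CellTiter-Glo luminescence and expressed as % activity.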
An asterisk follows results filed as active; ? = inconclusive; . = no result given; [ ] = dose if it differs, or a comment. A selection: hits, their analogues and other compounds. The true share with any hit is near 19%. Unless noted, calls follow the shape of the dose curve; as a rule, active = well fitted curve in the direction sought with a large enough effect; inconclusive = small, poorly fitted or top-dose-only effect, or another doubt; inactive = no such curve, though single readings can be large; an effect the other way counts as inactive or inconclusive. Unless noted, % is scaled to controls: 0 for no effect and ±100 for the full control effect.

SMILES	DT40 TDP1 no CPT	TDP1 cell CPT	uPA generation	HT1080-NT tox	IL-1B inflam inh	HT1080 IDH1KD tx
O=[N+]([O-])c1ccc(O)c(C=NNc2ccc(S(=O)(=O)O)cc2)c1	-22%	-3%	4%	3%	0	-2%
O=S(=O)(O)Sc1ccccc1	21µM*	23µM*	.	-11%	-99*	?
COCCNC(=O)C1(C)CCCN(C(=O)c2c(F)ccc(C)c2F)C1 (centres undefined)	0%	-7%	.	4%	23	12%
COc1ccc(C(=O)Nc2cc(C(=O)c3ccccc3)c(C)oc2=O)cc1	10µM*	13µM*	-13%	-3%	-11	-2%
CCc1c(C(=O)c2ccc(Cl)cc2)oc2c(C)c3oc(=O)cc(C)c3cc12	-8%	-16%	-2%	15%	6	9%
Cc1cc(=O)oc2c1ccc1oc(/C(=N/O)c3ccccc3)c(C)c12	26µM*	21µM*	0%	?	-74*	?
CCN(C(=O)C1CCN(c2nc(-c3ccc(OC)cc3)no2)CC1)c1ccc(OC)cc1	16µM*	?	?	-22%	23	-4%
CC1(C(=O)NS(=O)(=O)c2cccs2)CCN1C(=O)Cc1ccccc1 (centres undefined)	2%	0%	.	-1%	-2	3%
CCC(=O)c1c[nH]c(C(=O)NCCCN2CCOCC2)c1	-2%	5%	-3%	13%	15	11%
COc1ccc(Br)cc1S(=O)(=O)Nc1cc(-c2cn3ccccc3n2)ccc1C	13µM*	?	.	.	.	.
CCNC(=O)c1nn(-c2ccccc2C)nc1CO	-1%	11%	.	.	.	.
COc1cccc(C(=O)Nc2sc3c(c2C#N)CCN(C(C)=O)C3)c1	1.5µM*	2.1µM*	0.4µM*	2.6µM*	71	2.9µM*
COc1ccc(NC(=O)C(=O)NCCC2CCCCN2S(=O)(=O)c2ccccc2)cc1 (centres undefined)	2.9µM*	4.1µM*	?	?	-1	13µM*
O=C(c1ccco1)N(Cc1ccco1)c1ccc(O)cc1	?	-20%	6%	0%	-106*	-1%
Cc1c(Cl)cccc1NC(=S)NC1CCN(C(C)C)CC1	-4%	-23%	?	-8%	0	-5%
O=C(Nc1ccc2ccccc2c1)C(c1ccc(C(F)(F)F)cc1)n1c(=O)c(-c2cc3ccccc3[nH]2)nc2ccccc21 (centres undefined)	?	?	.	?	60	16µM*
COc1cc([N+](=O)[O-])ccc1-c1ccc(/C=N\n2cnnc2)o1	1.8µM*	1.6µM*	-1%	6%	-13	8%
CCN(CC)C(=O)CC(c1ccccc1)c1ccco1 (centres undefined)	-21%	-30%	.	8%	-19	2%
CCOC(=O)C[C@@H]1OC[C@H](Cc2ccccc2)N1S(=O)(=O)c1ccc(C)cc1	?	?	.	-21%	-9	-18%
CC(=O)Nc1cc(-c2ccccc2CN(C)C)cn2c(-c3ccc(C(C)=O)cc3)cnc12	16µM*	?	.	18µM*	68	?
CCN(CC)S(=O)(=O)c1ccc2c(c1)N(CC(=O)Nc1ccc(C)cc1C)C(=O)C1CCCN21 (centres undefined)	?	7%	.	.	.	.
COc1ccc([C@@H]2C[C@H]3[C@@H](CN2S(=O)(=O)c2ccccc2)C(=O)C[C@@H](c2cccc4ccccc24)N3S(=O)(=O)c2ccc(C)cc2)cc1	1%	11%	.	0%	0	1%
Cc1cc(C)cc(NS(=O)(=O)c2ccc(-c3cc(C)no3)cc2)c1	1.2µM*	1.3µM*	.	.	.	.
O=C(C1CCCN(S(=O)(=O)c2cccc3nonc23)C1)N1CCN(c2cccc(Cl)c2)CC1 (centres undefined)	23µM*	16µM*	-3%	-1%	-53*	5%
CCOc1ccc(CNn2cnnc2)cc1	?	16µM*	1%	7%	-16	8%
SMILES	DT40 TDP1 no CPT	TDP1 cell CPT	uPA generation	HT1080-NT tox	IL-1B inflam inh	HT1080 IDH1KD tx
O=C(NN=C(c1ccccc1)c1ccccn1)c1ccccc1	0.92µM*	1µM*	-2%	-20%	-99*	?
CC(C)NC(=O)c1cc(C2CCCCN2S(=O)(=O)c2cccc3cccnc23)on1 (centres undefined)	0%	-5%	.	2%	35	3%
Cc1cc(C)cc(-n2c(N)c(C(=O)Nc3c(C)n(C)n(-c4ccccc4)c3=O)c3nc4ccccc4nc32)c1	8.2µM*	7.3µM*	3%	-14%	-13	?
CN1C(C(=O)NCc2cccc(Br)c2)CC2Cn3c(nc4cc5ccccc5cc43)C21 (centres undefined)	21µM*	?	-13%	6%	-3	1%
N#Cc1cn(Cc2ccco2)c(=O)[nH]c1=O	-9%	1%	-2%	2%	9	-2%
CCOc1ccc(NC(=O)Cn2c(=O)n(-c3cccc(OC)c3)c(=O)c3c4c(sc32)CCCC4)cc1	-2%	?	.	.	.	.
COc1ccc(NC(=O)c2ccc(-c3ccc(-c4noc(C)n4)cc3C)cc2)cc1OCCN(C)C	2.6µM*	5.2µM*	.	.	.	.
Cc1cc(Br)cc2c(C(=O)OCC(=O)c3ccccc3)cc(-c3ccccc3)nc12	9%	-6%	.	.	.	.
OC[C@H]1NC[C@H](O)[C@@H](O)[C@H]1O	-4%	-5%	.	.	.	.
C/C(=N\NC(=O)c1cc(O)ccc1O)c1cccc(NC(=O)c2cccc(Cl)c2)c1	-13%	-18%	-26%	-16%	9	-4%
CCn1cc2nc(SCc3ccccc3F)n(Cc3ccc(C)cc3)c(=O)c2n1	12µM*	21µM*	.	.	.	.
NC(=S)N/N=C/c1ncc(C(F)(F)F)cc1Cl	0.52µM*	0.41µM*	1%	10µM*	-103*	5.2µM*
COCC1CCCCN1C(=O)c1ccc2oc(CCCc3ccccc3)nc2c1 (centres undefined)	23µM*	18µM*	0%	-6%	-5	-12%
COc1ccc(NC(=O)COC(=O)CC23CC4CC(CC(C4)C2)C3)c([N+](=O)[O-])c1	?	?	0%	-3%	0	-8%
COc1ccc2c(c1)CC(NC(=O)Nc1ccc(NC(C)=O)cc1)CO2 (centres undefined)	-7%	-5%	.	.	.	.
CCOc1ccc(-c2cc(C(=O)Nc3ccc(NC(C)=O)cc3)no2)cc1	-4%	1%	.	.	.	.
CNC(=O)C1CCCN(c2nnc(C)c3c(C)n(-c4ccccc4)nc23)C1 (centres undefined)	-16%	-6%	.	.	.	.
COc1ccccc1-c1nnc2sc(COc3ccc(F)cc3)nn12	?	?	-6%	-12%	-67*	-17%
